Reference: PubChem BioAssay (EPA / NIEHS)
Results filed as inconclusive are left out. Active and inactive are the calls of the source. The calls were made as follows, unless noted: active = hit-call score of the fitted dose curve at least 0.9, where 1 is the maximum; inconclusive = response in the unintended direction; inactive = score below 0.9.

Experiments:
[1] = read-out: Cytochrome P450 2B6 (Homo sapiens) (UniProt P20813); test: CLD_CYP2B6_6hr: CellzDirect (CLD) Gene Expression Assay for xenobiotic metabolism (CYP2B6) at 6 hours (AID 2283677);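 also: actives raise CYP2B6 transcript above DMSO baseline so AC50 marks an inducer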
In short: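 Primary human hepatocytes dosed with chemicals at multiple concentrations, vehicle 0.2% DMSO; CYP2B6 mRNA induction measured 6 h after dosing by quantitative nuclease protection assay with chemiluminescence, gain of signal fitted relative to DMSO.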

[2] = CCTE_Padilla_ZF_144hpf_TERATOSCORE: (Legacy) CCTE's 144 Hour Post-fertilization zebrafish Assay Teratoscore, Padilla Lab (AID 2283679; active = hit-call score of the fitted dose curve at least 0.9, where 1 is the maximum; inactive = score below 0.9;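 as to AC50: zebrafish embryos with chorions exposed by immersion from 6-8 hpf to 5 dpf with daily renewal; teratogenicity score from eye scoring of death hatching and malformations at 144 hpf; higher score means more developmental defects relative to DMSO baseline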)
In short: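 Larvae scored by eye at 144 hpf for death, hatching and malformations after a day in clean Hanks'. Before that, daily-renewed exposure at 80 uM (0.4% DMSO, 26C) from roughly 6-8 hpf through 5 dpf, 4 embryos per chemical.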

[3] = read-out: Cytochrome P450 3A4 (Homo sapiens) (UniProt P08684); test: CLD_CYP3A4_6hr: CellzDirect (CLD) Gene Expression Assay for xenobiotic metabolism (CYP3A4) at 6 hours (AID 2283680)
In short: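 Primary human hepatocytes (two donor preparations) dosed; CYP3A4 mRNA harvested at 6 h and quantified by qNPA chemiluminescence. Gain of signal fitted against 0.2% DMSO vehicle; cytotoxicity flagged by phase-contrast morphology.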

[4] = read-out: xenobiotic metabolism (CYP1A2), CYP1A2 (gene 1544); test: CLD_CYP1A2_24hr: CellzDirect (CLD) Gene Expression Assay for xenobiotic metabolism (CYP1A2) at 24 hours (AID 2283683)
In short: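 Primary human hepatocytes from two donor preparations dosed daily with multiple concentrations of chemical, 0.2% DMSO vehicle. CYP1A2 mRNA at 24 h quantified by qNPA chemiluminescence; gain of signal analyzed relative to DMSO. Cytotoxicity flagged by phase-contrast morphology.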

[5] = read-out: Cytochrome P450 2C9 (Homo sapiens) (UniProt P11712); test: CLD_CYP2C9_24hr: CellzDirect (CLD) Gene Expression Assay for xenobiotic metabolism (CYP2C9) at 24 hours (AID 2283688)
In short: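 Primary human hepatocytes from two donor preparations, dosed daily for two days at multiple concentrations; vehicle 0.2% DMSO. CYP2C9 mRNA induction at 24 h measured by qNPA chemiluminescence relative to DMSO; cytotoxicity annotated from morphology.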

[6] = read-out: Glyceraldehyde-3-phosphate dehydrogenase (Homo sapiens) (UniProt P04406); test: CLD_GAPDH_24hr: CellzDirect (CLD) Gene Expression Assay for Baseline Control (Glyceraldehyde 3-phosphate dehydrogenase) at 24 hours (AID 2283692)
In short: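 Primary human hepatocytes (two donor preparations) dosed daily for two days, 0.2% DMSO vehicle; GAPDH mRNA measured at 24 h by qNPA chemiluminescence as a background control, gain-of-signal fitted against DMSO.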

[7] = read-out: alkyl and aryl transferase (GSTA2), GSTA2 (gene 2939); test: CLD_GSTA2_24hr: CellzDirect (CLD) Gene Expression Assay for alkyl and aryl transferase (GSTA2) at 24 hours (AID 2283693)
In short: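 Primary human hepatocytes (two donor preparations) dosed daily for two days with chemicals at multiple concentrations (vehicle 0.2% DMSO); GSTA2 mRNA at 24 h measured by qNPA chemiluminescence, gain-of-signal versus DMSO.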

[8] = read-out: sulfotransferase (SULT2A), SULT2A1 (gene 6822); test: CLD_SULT2A_24hr: CellzDirect (CLD) Gene Expression Assay for sulfotransferase (SULT2A) at 24 hours (AID 2283694)
In short: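 Primary human hepatocytes from two donor preparations were dosed daily with fresh solutions, vehicle 0.2% DMSO. At 24 h, lysates went to quantitative nuclease protection (qNPA) with S1 digestion and chemiluminescent readout. Cytotoxicity was annotated from phase-contrast morphology.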

[9] = read-out: ABC Transporter (ABCB1), ABCB1 (gene 5243); test: CLD_ABCB1_48hr: CellzDirect (CLD) Gene Expression Assay for ABC Transporter (ABCB1) at 48 hours (AID 2283695)
In short: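 Primary human hepatocytes from two donor preparations dosed daily on two consecutive days with 0.2% DMSO vehicle. Harvest at 48 h. ABCB1 mRNA quantified by qNPA with chemiluminescence and fitted for gain of signal versus DMSO.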

[10] = read-out: Glyceraldehyde-3-phosphate dehydrogenase (Homo sapiens) (UniProt P04406); test: CLD_GAPDH_6hr: CellzDirect (CLD) Gene Expression Assay for Baseline Control (Glyceraldehyde 3-phosphate dehydrogenase) at 6 hours (AID 2283681);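 also: active means increased signal relative to DMSO vehicle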
In short: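 Primary human hepatocytes from two donor preparations, dosed at multiple concentrations with 0.2% DMSO vehicle; GAPDH mRNA measured 6 h after dosing by chemiluminescent quantitative nuclease protection assay (qNPA) on denatured lysates. Serves as background control; cytotoxicity annotated by morphology.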

[11] = read-out: ABC Transporter (ABCB1), ABCB1 (gene 5243); test: CLD_ABCB1_24hr: CellzDirect (CLD) Gene Expression Assay for ABC Transporter (ABCB1) at 24 hours (AID 2283684)
In short: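 Primary human hepatocytes, two donor preparations, dosed daily with fresh solutions; vehicle 0.2% DMSO; harvested at 24 h. ABCB1 mRNA measured by quantitative nuclease protection assay (chemiluminescence); morphology-based cytotoxicity annotated.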

[12] = read-out: Cytochrome P450 3A4 (Homo sapiens) (UniProt P08684); test: CLD_CYP3A4_24hr: CellzDirect (CLD) Gene Expression Assay for xenobiotic metabolism (CYP3A4) at 24 hours (AID 2283689)
In short: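 Primary human hepatocytes from two donors dosed daily with fresh compound for two days, 0.2% DMSO vehicle. CYP3A4 mRNA at 24 hr by qNPA chemiluminescence; gain-of-signal fit versus DMSO, cytotoxicity flagged by morphology.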

[13] = read-out: Cytochrome P450 2B6 (Homo sapiens) (UniProt P20813); test: CLD_CYP2B6_24hr: CellzDirect (CLD) Gene Expression Assay for xenobiotic metabolism (CYP2B6) at 24 hours (AID 2283686)
In short: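 Primary human hepatocytes dosed daily for two days with fresh solutions, harvested at 24 hours; mRNA induction quantified by qNPA chemiluminescence, gain of signal vs 0.2% DMSO vehicle. Cytotoxicity annotated from phase-contrast morphology.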

[14] = read-out: Cytochrome P450 2C19 (Homo sapiens) (UniProt P33261); test: CLD_CYP2C19_24hr: CellzDirect (CLD) Gene Expression Assay for xenobiotic metabolism (CYP2C19) at 24 hours (AID 2283687);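 also: activity means mRNA induction above DMSO vehicle baseline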
In short: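 Primary human hepatocytes (two donor preparations) dosed daily with fresh test chemical in 0.2% DMSO vehicle; CYP2C19 mRNA induction measured at 24 h by quantitative nuclease protection assay with chemiluminescence, fitted for gain of signal versus DMSO.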

[15] = read-out: glucuronosyltransferase (UGT1A1), UGT1A1 (gene 54658); test: CLD_UGT1A1_24hr: CellzDirect (CLD) Gene Expression Assay for glucuronosyltransferase (UGT1A1) at 24 hours (AID 2283696)
In short: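 Primary human hepatocytes from two donor preparations were dosed (0.2% DMSO vehicle) and harvested at 24 h; UGT1A1 mRNA induction was quantified by chemiluminescent qNPA, fitted as gain relative to DMSO.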

[16] = read-out: Broad substrate specificity ATP-binding cassette transporter ABCG2 (Homo sapiens) (UniProt Q9UNQ0); test: CLD_ABCG2_24hr: CellzDirect (CLD) Gene Expression Assay for ABC Transporter (ABCG2) at 24 hours (AID 2283685)
In short: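 Primary human hepatocytes were dosed daily with ToxCast chemicals at multiple concentrations (vehicle 0.2% DMSO). ABCG2 mRNA was measured at 24 h by qNPA chemiluminescence; induction was scored as gain of signal versus DMSO.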

[17] = read-out: organic anion transporter (SLCO1B1), SLCO1B1 (gene 10599); test: CLD_SLCO1B1_24hr: CellzDirect (CLD) Gene Expression Assay for organic anion transporter (SLCO1B1) at 24 hours (AID 2283690)
In short: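 Primary human hepatocytes (two donor preparations) dosed daily for two days with chemicals at multiple concentrations, 0.2% DMSO vehicle. SLCO1B1 mRNA at 24 h measured by qNPA chemiluminescence; induction fitted relative to DMSO.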

[18] = read-out: Cytochrome P450 3A4 (Homo sapiens) (UniProt P08684); test: CLD_CYP3A4_48hr: CellzDirect (CLD) Gene Expression Assay for xenobiotic metabolism (CYP3A4) at 48 hours (AID 2283698)
In short: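 Primary human hepatocytes from two donor preparations dosed daily for two days with multiple chemical concentrations, 0.2% DMSO vehicle. CYP3A4 mRNA at 48 h by quantitative nuclease protection assay, chemiluminescence, positive fit versus DMSO; cytotoxicity flagged morphologically.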

[19] = CLD_ACTIN_6hr: CellzDirect (CLD) Gene Expression Assay for Baseline Control (Actin) at 6 hours (AID 2283676);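 also: active means increased actin mRNA relative to DMSO vehicle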
In short: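 Primary human hepatocytes dosed with fresh chemical solutions (vehicle 0.2% DMSO), harvested at 6 h. Actin mRNA quantified by quantitative nuclease protection assay with chemiluminescent read-out, as background control relative to DMSO.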

Measured: AC50

Chain of Cytochrome P450 3A4 (Homo sapiens) (P08684 whole entry, looked up): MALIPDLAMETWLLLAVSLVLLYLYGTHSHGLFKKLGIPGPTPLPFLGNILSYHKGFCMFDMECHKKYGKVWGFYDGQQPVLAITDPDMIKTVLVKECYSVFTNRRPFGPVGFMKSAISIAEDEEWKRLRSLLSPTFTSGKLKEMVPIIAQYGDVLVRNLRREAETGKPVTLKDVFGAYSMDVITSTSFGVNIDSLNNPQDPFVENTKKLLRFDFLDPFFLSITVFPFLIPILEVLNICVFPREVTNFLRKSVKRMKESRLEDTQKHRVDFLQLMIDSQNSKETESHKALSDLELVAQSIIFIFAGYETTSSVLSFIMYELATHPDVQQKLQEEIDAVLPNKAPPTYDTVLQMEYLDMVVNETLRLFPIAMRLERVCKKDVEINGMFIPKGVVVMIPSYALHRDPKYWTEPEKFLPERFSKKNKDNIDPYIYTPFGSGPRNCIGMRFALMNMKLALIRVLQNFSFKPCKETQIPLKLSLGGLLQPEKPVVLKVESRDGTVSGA
Chain of Broad substrate specificity ATP-binding cassette transporter ABCG2 (Homo sapiens) (Q9UNQ0 whole entry, looked up): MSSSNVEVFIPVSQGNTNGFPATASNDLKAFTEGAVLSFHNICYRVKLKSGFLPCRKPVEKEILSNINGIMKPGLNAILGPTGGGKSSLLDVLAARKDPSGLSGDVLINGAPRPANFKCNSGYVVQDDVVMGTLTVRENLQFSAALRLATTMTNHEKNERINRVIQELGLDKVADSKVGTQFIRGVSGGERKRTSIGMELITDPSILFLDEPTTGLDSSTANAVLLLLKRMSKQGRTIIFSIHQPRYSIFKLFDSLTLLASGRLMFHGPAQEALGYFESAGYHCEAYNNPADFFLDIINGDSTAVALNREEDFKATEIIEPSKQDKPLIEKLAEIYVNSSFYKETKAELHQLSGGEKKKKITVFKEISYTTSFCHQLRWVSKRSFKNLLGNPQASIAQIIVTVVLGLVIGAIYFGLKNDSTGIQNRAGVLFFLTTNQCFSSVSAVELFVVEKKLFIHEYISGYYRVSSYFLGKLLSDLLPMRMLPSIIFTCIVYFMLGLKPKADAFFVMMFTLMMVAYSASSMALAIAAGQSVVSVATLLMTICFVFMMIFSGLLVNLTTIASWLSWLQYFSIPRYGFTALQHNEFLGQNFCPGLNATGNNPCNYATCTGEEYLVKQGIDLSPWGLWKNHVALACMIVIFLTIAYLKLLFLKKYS
Chain of Glyceraldehyde-3-phosphate dehydrogenase (Homo sapiens) (P04406 whole entry, looked up): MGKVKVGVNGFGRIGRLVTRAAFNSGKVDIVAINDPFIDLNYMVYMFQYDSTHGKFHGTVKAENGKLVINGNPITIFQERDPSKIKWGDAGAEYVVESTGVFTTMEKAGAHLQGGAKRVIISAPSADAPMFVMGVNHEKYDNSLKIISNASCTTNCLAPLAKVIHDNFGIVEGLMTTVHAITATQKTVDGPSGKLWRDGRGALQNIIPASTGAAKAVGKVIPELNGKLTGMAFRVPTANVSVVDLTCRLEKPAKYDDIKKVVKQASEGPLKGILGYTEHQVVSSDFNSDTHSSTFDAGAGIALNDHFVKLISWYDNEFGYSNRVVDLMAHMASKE
Chain of Cytochrome P450 2C19 (Homo sapiens) (P33261 whole entry, looked up): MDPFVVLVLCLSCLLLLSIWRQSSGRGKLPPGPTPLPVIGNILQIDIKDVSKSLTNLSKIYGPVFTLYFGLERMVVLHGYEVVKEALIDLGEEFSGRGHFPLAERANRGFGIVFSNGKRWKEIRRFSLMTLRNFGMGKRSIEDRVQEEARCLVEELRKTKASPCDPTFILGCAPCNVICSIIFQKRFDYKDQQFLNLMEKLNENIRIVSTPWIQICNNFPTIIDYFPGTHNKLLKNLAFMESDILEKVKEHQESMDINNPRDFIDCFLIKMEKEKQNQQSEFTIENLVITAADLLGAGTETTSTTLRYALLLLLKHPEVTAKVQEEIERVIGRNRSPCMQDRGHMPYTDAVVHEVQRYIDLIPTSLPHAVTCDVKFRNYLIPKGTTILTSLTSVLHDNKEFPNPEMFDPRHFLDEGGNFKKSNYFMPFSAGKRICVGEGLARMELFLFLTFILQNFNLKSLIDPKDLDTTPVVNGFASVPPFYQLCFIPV

CCOP(=O)(NC(C)C)Oc1ccc(SC)c(C)c1 (stereo not drawn)
active: [1] 3.13 µM | [2] 50.3 µM | [4] 6.73 µM
inactive: [3] | [5] | [6] | [7] | [8] | [9]

CCCCN(CC)c1c([N+](=O)[O-])cc(C(F)(F)F)cc1[N+](=O)[O-]
active: [1] 2.13 µM | [2] 5.08 µM | [4] 7.29 µM | [12] 6.35 µM
inactive: [3] | [10] | [11] | [5] | [7] | [8]

CCOP(=S)(OCC)Oc1cc(C)nc(C(C)C)n1
active: [1] 1.96 µM | [2] 62.7 µM | [4] 7.6 µM | [13] 0.747 µM | [15] 1.92 µM
inactive: [3] | [10] | [11] | [14] | [7] | [8]

COc1cccc(C(=O)NN(C(=O)c2cc(C)cc(C)c2)C(C)(C)C)c1C
active: [1] 1.29 µM | [3] 0.886 µM | [4] 32.6 µM | [13] 2.35 µM | [12] 3.74 µM
inactive: [2] | [11] | [16] | [17] | [8] | [9]

Cc1nn(-c2cc(NS(C)(=O)=O)c(Cl)cc2Cl)c(=O)n1C(F)F
active: [1] 4.25 µM | [2] 56.9 µM | [3] 1.62 µM | [13] 4.18 µM | [12] 0.376 µM | [18] 2.46 µM
inactive: [10] | [4] | [11] | [16] | [17] | [8] | [15]

COc1cc(OC)nc(Sc2cccc(Cl)c2C(=O)O)n1
inactive: [1] | [2] | [10] | [11] | [16] | [5] | [17] | [6] | [7] | [8]
active: [12] 20 µM

CCOP(=O)(SC(C)CC)N1CCSC1=O (stereo not drawn)
active: [1] 3.89 µM | [3] 8.82 µM | [13] 3.26 µM | [12] 13.4 µM | [18] 5.18 µM
not listed: [6] | [7] | [9] | [19]
inactive: all other assays above

CCCCSP(=O)(SCCCC)SCCCC
active: [2] 0.205 µM | [4] 2.48 µM | [13] 1.9 µM | [12] 1.9 µM | [15] 1.9 µM
inactive: [19] | [3] | [10] | [11] | [16] | [5] | [17] | [8]

CCCOc1nn(C(=O)NS(=O)(=O)c2ccccc2C(=O)OC)c(=O)n1C
active: [12] 9.43 µM | [18] 36.4 µM
not listed: [1] | [3] | [4] | [9] | [11] | [14] | [16]
inactive: all other assays above

CC(C)[C@H](C(=O)O[C@H](C#N)c1cccc(Oc2ccccc2)c1)c1ccc(Cl)cc1
active: [1] 3.42 µM | [2] 0.166 µM | [18] 20 µM
inactive: [3] | [10] | [4] | [11] | [12] | [17] | [7] | [8] | [15]

N#CSCSC#N
active: [2] 5.18 µM
inactive: [1] | [10] | [11] | [16] | [12] | [6] | [7] | [8]

CC1=NNC(=O)N(/N=C/c2cccnc2)C1
inactive: [1] | [10] | [11] | [12] | [6] | [7] | [8]
active: [2] 46.4 µM | [4] 5.59 µM

CNC(=O)ON=C(SC)C(=O)N(C)C
not listed: [8] | [14] | [15] | [16] | [18]
inactive: all other assays above

CCCCOC(=O)[C@@H](C)Oc1ccc(Oc2ccc(C#N)cc2F)cc1
inactive: [1] | [3] | [10] | [11] | [12] | [6] | [7] | [8]
active: [2] 2.1 µM

S=C1NCCN1
inactive: [1] | [2] | [3] | [10] | [11] | [16] | [14] | [17] | [6] | [7]

CC1(C(=O)Nc2ccc(O)c(Cl)c2Cl)CCCCC1
active: [2] 10.1 µM
inactive: [1] | [3] | [10] | [11] | [13] | [12] | [17] | [8] | [15]
